# Some of the results follow. Calls of active or inactive are those of the source.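 The calls were made as follows, unless noted: active = mean inhibition across four replicates of at least 40 percent at the single tested concentration; inactive = the rest.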
# Tests used:
# [1] = inhibitors of PAF-induced NFkB signaling in CF airway cells, dose response, cell-based, uHTS hits, panel, cytotoxicity readout (AID 624344); conditions: CF bronchial epithelial cells, PAF-induced NFkB reporter inhibition, with PAF, run 1; at 79 µM (top of the series) unless noted
# [2] = as above; conditions: CF bronchial epithelial cells, PAF-induced NFkB reporter inhibition, with PAF, run 2; at 79 µM (top of the series) unless noted
# [3] = target: Tumor necrosis factor receptor superfamily member 10B (Homo sapiens) (UniProt O14763); test: caspase-8 TRAIL sensitization, hit retest, confirmation, cell-based, NB7+caspase-8, with/without TRAIL, luminescence panel (AID 651596; in the data active = activity above about 50%); conditions: NB7 neuroblastoma + caspase-8, TRAIL sensitization, luminescence viability, with TRAIL, mean of runs, at 10 µM, stronger effect = higher value
# Chain of Tumor necrosis factor receptor superfamily member 10B (Homo sapiens) (O14763 whole entry, looked up): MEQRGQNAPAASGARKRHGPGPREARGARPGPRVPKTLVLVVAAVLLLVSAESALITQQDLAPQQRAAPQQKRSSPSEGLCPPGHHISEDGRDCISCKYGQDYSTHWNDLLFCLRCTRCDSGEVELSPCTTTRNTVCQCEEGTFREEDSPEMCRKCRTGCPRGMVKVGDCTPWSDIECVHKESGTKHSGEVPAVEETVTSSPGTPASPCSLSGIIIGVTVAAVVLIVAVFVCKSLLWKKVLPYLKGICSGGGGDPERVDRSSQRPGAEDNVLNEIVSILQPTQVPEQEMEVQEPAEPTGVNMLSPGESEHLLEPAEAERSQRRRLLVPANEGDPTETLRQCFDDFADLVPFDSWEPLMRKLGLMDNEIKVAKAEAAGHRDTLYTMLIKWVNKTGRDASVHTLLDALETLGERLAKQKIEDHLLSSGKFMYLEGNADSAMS
# [4] = as above; conditions: NB7 neuroblastoma + caspase-8, without TRAIL, luminescence viability, without TRAIL, mean of runs, at 10 µM
# [5] = target: Tumor necrosis factor receptor superfamily member 10B (Homo sapiens) (UniProt O14763); test: TRAIL sensitizers in caspase-8 expressing neuroblastoma cells, dose response, NB7 cells plus caspase-8, luminescence, panel (AID 652002); conditions: NB7 neuroblastoma +caspase-8, TRAIL sensitization, luminescence viability, NB7+Caspase-8, with TRAIL, run 1; at 12.5 µM (top of the series)
# [6] = target: Tumor necrosis factor receptor superfamily member 10B (Homo sapiens) (UniProt O14763); test: as above; conditions: NB7 neuroblastoma +caspase-8, TRAIL sensitization, luminescence viability, NB7+Caspase-8, with TRAIL, run 2; at 12.5 µM (top of the series)
# [7] = as above; conditions: NB7 neuroblastoma +caspase-8, no TRAIL, compound-alone cytotoxicity counter-screen, luminescence viability, NB7+Caspase-8, run 1; at 12.5 µM (top of the series) unless noted
# [8] = as above; conditions: NB7 neuroblastoma +caspase-8, no TRAIL, compound-alone cytotoxicity counter-screen, luminescence viability, NB7+Caspase-8, run 2; at 12.5 µM (top of the series) unless noted
# [9] = HIF-2a reporter inhibitor retest, confirmation, luminescence, 786-0 RCC cells (AID 651580); conditions: HIF-2a luciferase reporter luminescence, overnight, at 18.8 µM, stronger effect = higher value
# [10] = HIF-1a luciferase reporter signal reduction – MiaPaCa-2 cells, single concentration, counter-screen for HIF-2a inhibitor project, confirmation (AID 651589;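 active = mean inhibition of the reporter signal across four replicates at the single tested dose of 50% or more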); conditions: MiaPaCa-2 HIF-1a luciferase reporter, desferoxamine, overnight; at 18.8 µM; stronger effect = higher value
structure (smiles),measurement,setting,value
Cc1ccc(Nc2nc3nonc3[nH]c2=O)cc1Cl,inhibition,[1],118%
same,inhibition,[2],104%
CCOc1cc2c(cc1O)C(=NO)CC1C2CCC2(C)C(O)CCC12 (stereo unspecified),inhibition,[1],103%
same,inhibition,[2],112%
Cc1ccc(S(=O)(=O)/N=C(\CCl)N2CCOCC2)cc1,inhibition,[1],110%
same,inhibition,[2],102%
Cc1ccnc(NC(=O)CSc2cc(=O)n(C)c3ccccc23)c1,inhibition,[1],103%
same,inhibition,[2],110%
O=S(=O)(Nc1ccc(Cl)cc1NS(=O)(=O)c1ccccc1)c1ccccc1,inhibition,[1],114%
same,inhibition,[2],85.8%
O=C(Nc1ccc2ccccc2c1)c1ccccc1O,inhibition,[1],102%
same,inhibition,[2],90.4%
same,activity,[3],64.2%
same,activity,[4],52.8%
CC(=O)Nc1ccc(-c2ccnc3c2CC(C(=O)NCc2ccco2)O3)cc1 (stereo unspecified),inhibition,[1],70%
same,inhibition,[2],78%
Cc1cccc(NC(=O)c2nc[nH]c2C(=O)NCCCNC(=O)c2[nH]cnc2C(=O)Nc2cccc(C)c2)c1,inhibition,[1],97.6%
same,inhibition,[2],75.5%
Cc1ccc(S(=O)(=O)Nc2nc3ccccc3nc2Nc2cccc(S(=O)(=O)N3CCCC3)c2)cc1,inhibition,[1],94.9%
same,inhibition,[2],103%
Nc1cc2c(cc1Br)-c1ccccc1C2=NO,inhibition,[1],93.5%
same,inhibition,[2],106%
COc1cc(C(=O)Nc2nnc(-c3sccc3C)s2)cc(OC)c1OC,inhibition,[1],47.9%
same,inhibition,[2],89.3%
COc1cccc(-c2cc(NC=O)c3ncc(-c4ccc(C(C)=O)cc4)n3c2)c1,inhibition,[1],84.6%
same,inhibition,[2],93.6%
CCOC(=O)c1sc(NC(=O)c2cccc(S(=O)(=O)N3CCc4ccccc43)c2)c(C#N)c1C,"activity, % sensitization",[5],29.7%
same,"activity, % sensitization",[6],-18%
same,"activity, % sensitization",[7],1.22%
same,"activity, % sensitization",[8],-10%
O=Nc1ccc(NO)c2ccccc12,"activity, % sensitization",[5],19%
same,"activity, % sensitization",[6],40.7%
same,"activity, % sensitization",[7],39.7%
same,"activity, % sensitization",[8],31.2%
CC(C)C[C@@H](N)c1nnc(SCC(=O)c2ccc(Cl)cc2)o1,inhibition,[9],80% (active)
same,inhibition,[10],-10.2% (inactive)

# Reference: PubChem BioAssay
